# Measurements as given in PubChem BioAssay AID602439 (Southern Research Specialized Biocontainment Screening …, 2012).
# Potency and affinity values are given separately. The source made the active and inactive calls. The rule behind the calls is not given here.
# Experiment: Vero 76 cell cytotoxicity, dose response, cytotoxicity control, set 3 (AID 602439)
# Details: Vero 76 cell viability; series mostly up to 50 µM; viability: at the top concentration
row,SMILES,viability
1,O=C(Cc1ccccc1)Nc1nc2c(s1)CCCC2,94.1% (inactive)
2,O=c1c2cc([N+](=O)[O-])ccc2nc(CN2CCOCC2)n1-c1ccccc1F,96.3% (inactive)
3,O=C(Cc1cccs1)Nc1nccs1,101% (inactive)
4,CN1CCN(Cc2nc3ccc([N+](=O)[O-])cc3c(=O)n2-c2ccccc2F)CC1,92.9% (inactive)
5,O=C(Cc1cccs1)Nc1nc2ccccc2s1,92% (inactive)
6,CC(C)N1CCN(Cc2nc3ccc([N+](=O)[O-])cc3c(=O)n2-c2ccccc2F)CC1,91.7% (inactive)
7,CN(C(=O)Cc1cccs1)c1nc2c(s1)CCCC2,93.3% (inactive)
8,CCN1CCN(Cc2nc3ccc([N+](=O)[O-])cc3c(=O)n2-c2ccccc2F)CC1,91.3% (inactive)
